Screening results as filed in PubChem BioAssay.
Shown are actives, neighbours in structure and some others; about 1.1% of the full set was active somewhere.
GLS inh: glutaminase GLS (human) inhibition; O94925; GLS enzymatic activity, qHTS titration; Potency, µM (titrated, usually from 45.5 µM), most hits filed as inhibitors; 410,000 tested, 0.21% active; AID 624170
Target sequence (O94925 whole entry, looked up): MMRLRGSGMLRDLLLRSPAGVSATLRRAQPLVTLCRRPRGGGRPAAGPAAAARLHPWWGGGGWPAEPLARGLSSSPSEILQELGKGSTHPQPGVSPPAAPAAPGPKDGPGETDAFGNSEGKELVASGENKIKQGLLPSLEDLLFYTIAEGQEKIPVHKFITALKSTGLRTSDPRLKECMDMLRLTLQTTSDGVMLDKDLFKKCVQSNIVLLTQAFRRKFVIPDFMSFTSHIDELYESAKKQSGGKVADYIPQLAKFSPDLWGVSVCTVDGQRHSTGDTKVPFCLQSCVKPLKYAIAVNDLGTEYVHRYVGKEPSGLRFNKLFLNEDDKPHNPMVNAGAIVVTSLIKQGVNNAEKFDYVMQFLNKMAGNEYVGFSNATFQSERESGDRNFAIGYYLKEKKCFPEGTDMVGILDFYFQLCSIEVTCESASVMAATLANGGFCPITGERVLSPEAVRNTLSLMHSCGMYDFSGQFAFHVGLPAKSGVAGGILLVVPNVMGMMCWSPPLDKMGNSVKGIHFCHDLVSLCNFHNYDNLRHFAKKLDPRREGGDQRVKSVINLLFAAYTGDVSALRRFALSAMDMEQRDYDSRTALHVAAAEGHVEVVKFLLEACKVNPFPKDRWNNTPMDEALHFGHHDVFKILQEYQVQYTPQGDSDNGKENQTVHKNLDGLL
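hKGA in 45 mM KH2PO4 (pH 8.2), 0.02% Tween-20 with compound, then 1mM L-Glutamine (stock as added) plus glutamate oxidase/HRP/Amplex red coupling mix. Fluorescence read initially and after 30 min at RT; signal change reflects glutamate formation.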
Pin1 inhibitor: human Pin1 inhibition; Q13526; Pin1 FP peptide displacement, HiFluor488, 10 min; Potency, µM (doses to about 115 µM), usual class: inhibitors; 390,000 tested, 0.009% active; AID 504891; active = well fitted inhibition curve with a large enough effect in the polarisation, with a control signal flat, not every such curve was filed as active; inconclusive = small, poorly fitted or top-dose-only effect, or effect the other way, or a change in a side signal; inactive = no such curve, though single readings can be large or run the other way; the % refers to the polarisation
PGK inhibitor: T. brucei PGK inhibition | AID 602233 | 380,000 tested, 0.043% active | Potency, µM (highest dose often 57.5 µM), actives largely listed as inhibitors | PGK/GAPDH coupled, Kinase-Glo luminescence, 60 min; note: nearly all actives have a fitted effect of over 60% in size
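Recombinant glycosomal PGK reaction used 1,3-bisphosphoglycerate generated in-well by GAPDH (100nM final) in 100mM TEA pH 7.6, 5mM MgCl2, 0.01% Tween-20. After 60 minutes at room temperature, ATP was read by Kinase-Glo Plus luminescence end-point.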
Tb PFK block: blocks T. brucei phosphofructokinase; O15648; T. brucei PFK, ADP-Glo luminescence; Potency, µM (highest dose often 57.5 µM), usual class: inhibitors; 330,000 tested, 0.17% active; AID 485367; note: nearly all actives have a fitted effect of over 60% in size
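ADP-Glo luminescence quantified ADP after 45 min at room temperature, with 1.25 nM T. brucei PFK, 0.1 mM ATP and 0.5 mM fructose-6-phosphate in pH 8.0 TEA buffer. qHTS titrations up to 57 µM; curves classified by quality.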
VDR inh: vitamin D3 receptor (human) inhibition; P11473; Potency, µM, actives largely listed as inhibitors; VDR-SRC2-3 peptide fluorescence polarization, 2 h; 400,000 tested, 0.93% active
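Fluorescence polarization assay measuring small-molecule disruption of VDR binding to the coregulator peptide SRC2-3. Compounds were pin-transferred (23 nl) into the reagent mix and incubated 2 h at room temperature before reading.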
Numbers stand for hits; - = inactive; ? = inconclusive; . = not tested or not shown. Unless noted, calls come from the whole dose curve; as a rule, active = well fitted curve in the direction sought with a large enough effect; inconclusive = small, poorly fitted or top-dose-only effect, or another doubt; inactive = no such curve, though single readings can be large; an effect the other way counts as inactive or inconclusive.

SMILES	GLS inh	Pin1 inhibitor	PGK inhibitor	Tb PFK block	VDR inh
C=CCN1CCCC1CNC(=O)c1cc(S(N)(=O)=O)cc(OC)c1OC (stereo unspecified)	-	.	.	.	-
COc1cc(/C=C2\C(=N)N3N=CSC3=NC2=O)ccc1OS(=O)(=O)c1ccccc1	-	-	-	-	79µM
CSC1=NSC2=NC(=O)/C(=C/c3coc4ccccc4c3=O)C(=N)N12	-	?	-	-	50µM
N#CC1=C2SCN(c3ccccc3)CN2C(=O)CC1c1ccccc1Cl (stereo unspecified)	-	-	-	-	28µM
CCOC(=O)c1sc(-c2ccccn2)nc1C	-	-	-	-	-
O=C1/C(=C/c2cccnc2)Oc2cc(OS(=O)(=O)c3ccccc3)ccc21	-	-	-	-	50.1µM
O=C(NCc1ccccc1)c1cc(C2COCCN2C(=O)OCCF)on1 (stereo unspecified)	-	.	.	.	.
N#C/C(=C\c1ccccc1)C(=O)N1CCN(c2ccccc2F)CC1	-	-	-	-	45µM
CC1=C(c2ccccc2)C(O)(c2ccccc2)C(C)C1=O (stereo unspecified)	?	-	-	.	-
O=c1c2ccccc2nc2sc(NCc3ccc(Oc4ccccc4)cc3)nn12	.	-	.	.	.
CN1N/C(=C\c2ccccc2)N=C2C(=O)N(C)C(=O)N=C21	.	.	.	.	50µM
O=[N+]([O-])c1cc(-c2ncccn2)c([N+](=O)[O-])s1	-	-	-	?	35.5µM
CC(=O)Nc1ccc2sn(-c3ccccc3)c(=O)c2c1	6.31µM	.	-	.	.
CO/N=C(\C(=O)N[C@@H]1C(=O)N2C(C(=O)[O-])=C(C[n+]3cccc4c3CCCC4)CS[C@H]12)c1csc(N)n1	6.31µM	.	.	.	.
NC(=O)COc1ccc(Nc2nnc(-c3ccc(O)cc3)c3ccccc23)cc1	7.94µM	-	-	-	-
CCNc1ccccc1CP(=O)(c1ccccc1)c1ccccc1O (stereo unspecified)	-	?	-	-	20µM
COc1ccc(N2C(S)=C(C#N)C(=O)NC23CCCCC3)cc1	-	-	-	-	50µM
COC(=O)COc1ccc(-c2nnc(Nc3ccc(O)cc3)c3ccccc23)cc1	-	-	-	.	-
Cc1n[nH]c(=S)n1/N=C/c1ccccc1	-	-	-	-	-
Cc1ccc(C)c2c1CCC(=Cc1ccccc1[N+](=O)[O-])C2=O	-	.	-	.	.
N=C1N(c2ccccc2)C(=S)C(=Nc2ccccc2)N1c1ccccc1	-	-	-	.	8.91µM
CN(C)c1ccc(NC(=O)c2cccc(C(=O)Nc3ccc(N(C)C)cc3)n2)cc1	-	-	-	?	79µM
O=C(NC(Cc1ccccc1)C(=O)O)/C(=C/c1ccco1)NC(=O)c1cccc(Br)c1 (stereo unspecified)	18µM	?	-	-	-
O=NN(CCCl)C(=O)NCC1=C[N+](=O)CC=C1	-	.	.	.	.
CCc1nc2ccc(C(=O)NC3CCN(Cc4ccccc4)CC3)cn2c1N(C)Cc1ccc(N(C)C)cc1	-	.	.	.	.
SMILES	GLS inh	Pin1 inhibitor	PGK inhibitor	Tb PFK block	VDR inh
Nc1nc(N)c2c(n1)CN(Cc1ccc(Cl)cc1)C2	11µM	.	-	.	.
CC(C)(C)Nc1oc(-c2ccccc2)nc1-c1ccccc1	.	.	.	.	-
Cc1ccc(CCNC(=O)CN2C(=O)COc3ccc(S(=O)(=O)N4CCCCCC4)cc32)cc1	-	-	-	.	-
O=C(N/N=C/c1c(Cl)cccc1Cl)c1ccc(F)cc1	-	-	-	-	-
Cc1ccccc1N1C(S)=C(C#N)C(=O)NC1c1ccco1 (stereo unspecified)	-	-	-	-	79.4µM
COc1ccccc1COC(=O)C(NC(=O)c1ccc(C)cc1)C(C)C (stereo unspecified)	-	-	-	-	-
COCCN1C(=O)c2oc3ccccc3c(=O)c2C1c1ccc(OC)c(OC)c1 (stereo unspecified)	-	-	28µM	-	-
COc1ccc(N=C2C(=O)N3c4c(cccc42)C(C)=CC3(C)C)cc1	-	-	-	-	50µM
O=C(Nc1ccc(Nc2ccccc2)cc1)c1ccccc1F	-	?	-	-	-
CS/C(=N\S(=O)(=O)c1ccc(F)cc1)c1ccccc1	.	-	.	.	-
Cc1n[nH]c(=O)c2c(NC(=O)CSc3nn(-c4ccccc4)c(=S)s3)oc(C)c12	-	-	-	-	-
CC1=C(/C=C/C(C)=C\C=C\C(C)=C\C=C\C=C(C)\C=C\C=C(C)\C=C\C2=C(C)C[C@@H](O)CC2(C)C)C(C)(C)C[C@H](O)C1	-	.	.	.	39.8µM
COc1ccc(/C=N/N(Cc2ccccc2)c2ccccc2)cc1O	15.8µM	-	-	-	?
COC(=O)/C=C\C(C#N)(C#N)N=Cc1ccc(OC)cc1	-	-	-	.	13µM
COc1ccc(S(=O)(=O)Nc2cccc3ccccc23)cc1	.	-	.	.	-
CCOC(=O)C1=C(C)OC2(O)c3ccccc3C(=O)C12O (stereo unspecified)	-	.	-	-	5.01µM
Cc1ccccc1Cn1c(C)c(C(=O)NCC(C)C)sc1=O	-	.	.	.	.
CC/C(=C\c1ccc(N(C)C)cc1)c1ccncc1	-	-	-	.	-
O=C1C=CC(=O)N1c1ccccc1N1C(=O)C=CC1=O	?	?	-	.	3.2µM
COc1ccc(NC(=O)c2cc3ccccc3cc2O)cc1	-	-	-	-	44.7µM
CCCCCC/C=C/c1ccc(OC)c(C2C3C=CCC(C)C3C(=O)N2Cc2ccccc2)c1 (stereo unspecified)	.	-	.	.	-
COC(=O)c1c(-c2cccnc2)csc1NC(=O)c1cc(C)on1	-	-	-	-	79.4µM
Cc1cccn2c(=O)c(/C=C(\C#N)C(=O)NC3CCS(=O)(=O)C3)c(Oc3ccccc3Cl)nc12 (stereo unspecified)	-	-	-	-	17.8µM
CO/N=C(\C(=O)N[C@@H]1C(=O)N2C(C(=O)O)=C(COC(C)=O)CS[C@@H]12)c1csc(N)n1	-	.	.	.	?
CCS(=O)(=O)N1CC(=O)N(c2ccc(Cl)cc2C)C(C)(C(=O)NC2CCCCCC2)C1 (stereo unspecified)	-	-	-	.	-
CC(C)N1CSC(=S)N(Cc2ccccc2)C1	?	-	-	-	79µM
O=C(CSc1nnc(CN2CCOCC2)n1-c1ccc(Cl)cc1)N1CCc2ccccc21	-	-	-	.	79µM
CC1CC=CC2C1C(=O)N(Cc1ccccc1)C2c1ccc2ccccc2c1Br (stereo unspecified)	.	-	.	.	-
